High-throughput results (PubChem BioAssay)
In the library only some 2% were active in any assay of this set; here they are far more common.
PAX8 inh HTS – inhibitors of PAX8-driven TPO luciferase reporter, primary screen, RMG-I cells, single concentration; SteadyGlo, 24 h; AID 652154, 2013; 360,000 compounds, 1.2% hits; inhibition, % at 12.6 µM;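 active = mean replicate inhibition at least 60% with every replicate also reaching 60%; inconclusive = only one of the two criteria is met; inactive = mean below 60% and not all replicates reaching 60%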;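 note: luciferase light reporting Pax8 driven TPO promoter activity; plate controls were median of neutral control wells for no effect and mitoxantrone controls for full effect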
CF NFkB block – inhibitors of PAF-induced NF-kB signaling, primary screen, cell-based, GFP fluorescence, uHTS; AID 588850, 2011; 360,000 compounds, 0.86% hits; inhibition, % at 5 µM; KKLEB NF-kB-GFP reporter, GFP fluorescence overnight;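 active = at least 50% inhibition at 5 µM, scaled per plate between neutral and stimulator controls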;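 note: PAF is a Pseudomonas aeruginosa culture filtrate used as stimulus; plate controls were PAF-stimulated DMSO wells for no effect and unstimulated DMSO wells for full effect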
KKLEB tox – cytotoxicity in KKLEB CF airway cells, primary screen, cytotoxicity control for CF NF-kB inhibitor project, cell-based, uHTS, fluorescence assay plates; KKLEB CF airway cells viability, ATPlite luminescence, overnight; active compounds read low; cells stimulated with P. aeruginosa culture filtrate; activity change (cytotoxicity), % at 5 µM; 360,000 compounds, 0.36% hits;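 active = corrected activity change at or below -50% at 5 µM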
Shn3 inh set2 – reduction of Shn3 3'UTR firefly luciferase signal, primary screen, Schnurri-3 inhibitor project, cell-based, Clone20 osteoblasts, set 2; Clone20 osteoblast Shn3 3'UTR firefly luciferase, 24 h; 360,000 compounds, 0.52% hits; AID 588674, 2011; inhibition, % at 12.5 µM;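 active = mean inhibition of at least 75% with every replicate also reaching 75%; inconclusive = mean inhibition at least 75% but some replicate below; inactive = mean inhibition below 75%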;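 note: 0% = median of neutral control wells and 100% = pilot-screen positive control compound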
EWS-Fli block – EWS/Fli-driven NR0B1 reporter inhibitors, primary screen, A673 cells, NR0B1 luciferase, luminescence, MLPCN library. 350,000 compounds, 0.67% hits. inhibition, % at 12.6 µM. viability-normalised;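 active = mean inhibition of at least 50% after viability correction, with every replicate also passing that limit; inconclusive = mean reaches 50% but only one of two replicates passes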;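 note: firefly luciferase signal divided by Alamar Blue viability fluorescence both relative to DMSO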
LGR2 antag – inhibitors of bursicon-induced LGR2 CRE-luciferase signal, primary screen, cell-based, HEK293, CRE-luciferase reporter, bursicon stimulation. bursicon-stimulated, 4 h. Drosophila bursicon receptor LGR2 (rickets). inhibition, % at 9.99 µM. 380,000 compounds, 0.35% hits;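 active = drop in luminescence signal, shown as inhibition above about 50% in the replicate tests, limit read from the data, passing the limit was not always enough; inconclusive = probably only some replicates passing the limit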;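 note: agonist challenge used bursicon conditioned medium at about half maximal strength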
An asterisk follows results filed as active; u = inconclusive; x = no result shown.

SMILES	PAX8 inh HTS	CF NFkB block	KKLEB tox	Shn3 inh set2	EWS-Fli block	LGR2 antag
NC(c1csc(NC(=O)Nc2ccc(OC(F)(F)F)cc2)n1)C1CCCCC1 (stereo unspecified)	25	69*	-65*	17	55*	16
C[C@H]1CN([C@@H](C)CO)C(=O)c2cccc(NC(=O)C3CC3)c2O[C@@H]1CN(C)C(=O)NC1CCCCC1	-6	x	x	x	0	-6
C[C@@H]1CN([C@H](C)CO)C(=O)c2cccc(NS(=O)(=O)c3ccccc3)c2O[C@@H]1CN(C)S(=O)(=O)c1ccccc1	x	x	x	x	4	3
O=C(CCCC(=O)OCC(Cl)=C(Cl)Cl)Nc1ccc(F)cc1	103*	-14	-3	-10	4	-16
C[C@@H]1CN([C@@H](C)CO)C(=O)c2cc(NC(=O)Nc3ccc(C(F)(F)F)cc3)ccc2O[C@@H](C)CCCCO[C@@H]1CN(C)Cc1ccccc1	79*	x	x	x	-3	-5
Cc1noc(C)c1NC(=O)N[C@H]1CC[C@@H](CC(=O)N2CCN(C)CC2)O[C@@H]1CO	x	x	x	x	x	-7
O=C(C[C@H]1CC[C@H](NC(=O)CCN2CCCCC2)[C@H](CO)O1)Nc1ccc(-c2ccccc2)cc1	-12	x	x	x	0	1
CCCC(=O)N1CC2(CN(C(=O)Nc3cccc(F)c3)C2)c2c(n(C)c3cc(OC)ccc23)[C@H]1CO	x	x	x	x	3	13
C[C@@H]1CCCCO[C@@H](CN(C)S(=O)(=O)c2ccc(F)cc2)[C@H](C)CN([C@H](C)CO)C(=O)c2cc(NC(=O)Nc3ccc(C(F)(F)F)cc3)ccc2O1	73*	x	x	x	10	2
COc1ccc2c3c(n(C)c2c1)[C@@H](CO)N(C)CC31CCN(C(=O)NC(C)C)CC1	-19	x	x	x	0	-16
COc1ccc2[nH]c(-c3cccc(F)c3)cc(=O)c2c1	-6	56*	-10	-20	30	-31
COc1ccc(/C=N/NC(=O)c2ccc(CN3C(=O)c4cccc5cccc3c45)cc2)cc1O	21	-44	16	-4	36	-7
COc1cc(/C=C2\CCC/C(=C\c3ccc(O)c(OC)c3)C2=O)ccc1O	35	-11	-16	14	77*	-3
CN(C)c1ncnc2c1ncn2C1OC(CO)C(O)C1O (stereo unspecified)	x	46	-43	96*	x	x
C[C@H](CO)N1C[C@H](C)[C@@H](CN(C)S(=O)(=O)c2cn(C)cn2)Oc2ccc(NC(=O)CCN3CCOCC3)cc2CC1=O	x	x	x	x	-3	21
Cc1ccc(O)c(NC2=C(Cl)C(=O)N(Cc3ccccc3)C2=O)c1	31	-6	10	-6	10	-21
Cc1ccc(S(=O)(=O)N(C)C[C@@H]2OCCCC[C@H](C)Oc3ccc(N(C)C)cc3C(=O)N([C@@H](C)CO)C[C@@H]2C)cc1	73*	x	x	x	-4	4
O=C(Nc1ccccc1)N1N=C(c2ccc(F)cc2)CC1c1ccc(F)cc1 (stereo unspecified)	82*	6	-6	2	-11	-7
Cc1ccc(C2C(/C=C3/SC(=S)NC3=O)=C(c3cccs3)Oc3ccccc32)cc1 (stereo unspecified)	x	64*	-38	22	6	0
Cc1ccc(C)c(NC(=O)CCC(=O)N/N=C/c2ccc[nH]2)c1	x	6	-8	-11	x	9
C[C@@H]1CN([C@@H](C)CO)C(=O)Cc2cc(NS(=O)(=O)c3ccc(F)cc3)ccc2O[C@H]1CN(C)S(=O)(=O)c1cn(C)cn1	-5	x	x	x	-1	-5
Cc1ccc(-c2csc(Cc3nc(-c4cc5ccccc5oc4=O)cs3)n2)cc1	x	-15	-6	52	5	-3
CC(=O)N1CC(=O)N2[C@H](C1)[C@@H](c1ccc(-c3cccc(C(=O)N(C)C)c3)cc1)[C@@H]2CO	-20	x	x	x	-1	-12
Cc1nn(Cc2c(Cl)cccc2Cl)c(C)c1NC(=O)c1cnn2c(C(F)F)cc(-c3ccccc3)nc12	-7	45	-34	31	x	x
O=C(COc1ccc2ccccc2c1)Nc1nccs1	-4	12	-22	12	7	73*
SMILES	PAX8 inh HTS	CF NFkB block	KKLEB tox	Shn3 inh set2	EWS-Fli block	LGR2 antag
COCC(=O)N1[C@H](CO)[C@H](c2ccccc2)C12CN(C(=O)Nc1ccccc1F)C2	-5	x	x	x	2	-6
O=C(OCC12CC3CC(CC(C3)C1)C2)c1ccc(NCc2cc(O)ccc2O)cc1	52	58*	-42	98*	56*	6
Cc1cccc(N2C(=O)c3cccc4c(N5CCCCC5)c([N+](=O)[O-])cc(c34)C2=O)c1C	-8	5	-1	2	x	2
CCOC(=O)N1CCN(C2=C(NS(=O)(=O)c3ccc(C)cc3)C(=O)c3ccccc3C2=O)CC1	44	54*	7	23	5	25
CCCCN1CC(COCc2ccccc2)Oc2cccc(Oc3ccc(C)cc3)c2S1(=O)=O (stereo unspecified)	8	16	-22	87*	24	-6
Fc1ccc2[nH]c3c(N4CCN(c5ccccc5)CC4)ncnc3c2c1	x	-14	-3	89*	x	x
COc1ccccc1C(=O)Nc1ccc2c(c1)nc(CCNC(=O)c1ccccc1)n2C	-4	-3	-1	-5	65*	-31
C[C@@H]1CCCCO[C@@H](CN(C)S(=O)(=O)c2cn(C)cn2)[C@@H](C)CN([C@@H](C)CO)C(=O)c2cc(NC(=O)Cc3ccccc3)ccc2O1	-12	x	x	x	-76	17
CO[C@H]1CN(C)C(=O)c2cc(NC(C)=O)ccc2OC[C@@H](C)N(C(=O)c2ccc(F)cc2)C[C@@H]1C	x	x	x	x	-1	14
O=C(O)c1ccc(S(=O)(=O)NN=Cc2c[nH]c3ccccc23)cc1	34	12	-18	6	4	12
Cc1ccc(-c2cc(=O)c3cc(F)ccc3[nH]2)cc1	-29	-15	6	7	-55	-54
O=C(NCCc1ccccc1)c1ccc2c(c1)OCO2	54	11	-5	22	73*	79*
Cc1noc(C)c1NC(=O)N(C)C[C@H]1Oc2c(NC(=O)Nc3ccc4c(c3)OCO4)cccc2C(=O)N([C@@H](C)CO)C[C@H]1C	x	x	x	x	4	-5
O=C1C=CC(=O)N1c1ccc(OC(F)F)cc1	15	10	-6	91*	7	x
